Source: PubChem BioAssay (EPA / NIEHS)
Calls of active or inactive are those of the source. How the source made its calls: active means hit-call score of the fitted dose curve at least 0.9, where 1 is the maximum; inactive means score below 0.9.

Assays:
[1] = read-out: C-C motif chemokine 2 (Homo sapiens) (UniProt P13500); assay: BSK_KF3CT_MCP1: BioMAP Diversity Plus: KF3CT Assay for Monocyte Chemoattractant Protein 1 (MCP1/CCL2) Biomarker Activity (AID 2283073); conditions: primary human keratinocytes with fibroblasts; actives raise or lower the signal
Procedure, shortened: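 Keratinocytes and foreskin fibroblasts were co-cultured, dosed with chemical, and sampled 24 h later. MCP-1 was quantified by ELISA, and the endpoint was analyzed with bidirectional fitting using DMSO as negative control.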

[2] = read-out: Matrix Metallopeptidase 9 (MMP9), MMP9 (gene 4318); assay: BSK_KF3CT_MMP9: BioMAP Diversity Plus: KF3CT Assay for Matrix Metallopeptidase 9 (MMP9) Biomarker Activity (AID 2283074); conditions: primary human keratinocytes with fibroblasts; actives raise or lower the signal;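 on AC50: MMP9 protein level quantified by ELISA in the co-culture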
Procedure, shortened: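 MMP-9 quantified by ELISA after 24 h chemical treatment of primary human skin keratinocyte/fibroblast co-cultures; gain or loss fitted against DMSO, with parallel SRB staining (0.1% SRB, 560 nm) for overt cytotoxicity.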

[3] = read-out: urokinase plasminogen activator (uPA), PLAU (gene 5328); assay: BSK_KF3CT_uPA: BioMAP Diversity Plus: KF3CT Assay for urokinase plasminogen activator (uPA) Biomarker Activity (AID 2283075); conditions: primary human keratinocytes with fibroblasts; actives raise or lower the signal
Procedure, shortened: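 ELISA read-out of uPA 24 h after dosing human skin keratinocytes co-cultured with foreskin fibroblasts. Signal change fitted both ways relative to DMSO; sulforhodamine B on parallel cultures marks overt cytotoxicity.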

[4] = read-out: CD40, CD40 (gene 958); assay: BSK_LPS_CD40: BioMAP Diversity Plus: LPS Assay for CD40 Biomarker Activity (AID 2283076); conditions: primary human HUVEC with PBMC; actives raise or lower the signal
Procedure, shortened: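 CD40 signal, measured by ELISA, is fitted in both directions relative to DMSO vehicle. The system is an LPS-driven human vascular primary co-culture of endothelial cells and PBMC, sampled 24 h after compound addition.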

[5] = read-out: E-selectin (Homo sapiens) (UniProt P16581); assay: BSK_LPS_Eselectin: BioMAP Diversity Plus: LPS Assay for Eselectin Biomarker Activity (AID 2283077); conditions: primary human HUVEC with PBMC; actives raise or lower the signal
Procedure, shortened: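 Signal of E-selectin, detected by ELISA, served as the endpoint; cells were umbilical vein endothelium with PBMC, read 24 h after treatment. DMSO defined baseline, and both increases and decreases were fitted.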

[6] = read-out: Interleukin-8 (IL8), CXCL8 (gene 3576); assay: BSK_LPS_IL8: BioMAP Diversity Plus: LPS Assay for Interleukin-8 (IL8) Biomarker Activity (AID 2283078); conditions: primary human HUVEC with PBMC; actives raise or lower the signal
Procedure, shortened: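 Endothelial cells and PBMC from human donors are co-cultured, treated with chemicals and LPS, then assayed for IL-8 by ELISA after 24 h. Parallel SRB staining (0.1% SRB after 10% TCA fixation, 560 nm) flags cytotoxicity.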

[7] = BSK_LPS_SRB: Viability Assessment in the BioMAP Diversity Plus: LPS Assay (AID 2283079); conditions: primary human HUVEC with PBMC;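 further: total protein by sulforhodamine B absorbance as a cytotoxicity measure; measured one day after compound addition; fitted in both directions against DMSO so loss or gain of signal counts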
Procedure, shortened: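 Overt cytotoxicity was gauged by sulforhodamine B total-protein staining in a primary human vascular endothelial and mononuclear cell co-culture 24 h post-dosing. Activity was fitted in both directions relative to DMSO.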

[8] = read-out: Interleukin-1 alpha (IL1a), IL1A (gene 3552); assay: BSK_LPS_IL1a: BioMAP Diversity Plus: LPS Assay for Interleukin-1 alpha (IL1a) Biomarker Activity (AID 2283080); conditions: primary human HUVEC with PBMC; actives raise or lower the signal
Procedure, shortened: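 Measured: IL-1 alpha via ELISA at 24 h in LPS-activated human umbilical vein endothelium–PBMC co-culture. Baseline: DMSO, bidirectional fitting.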

[9] = read-out: Monocyte Chemoattractant Protein-1 (MCP1), CCL2 (gene 6347); assay: BSK_LPS_MCP1: BioMAP Diversity Plus: LPS Assay for Monocyte Chemoattractant Protein-1 (MCP1) Biomarker Activity (AID 2283081); conditions: primary human HUVEC with PBMC; actives raise or lower the signal;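 on AC50: secreted MCP-1 protein quantified by ELISA in culture supernatant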
Procedure, shortened: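 LPS-stimulated HUVEC/PBMC co-culture; chemical, 24 h; MCP-1 by ELISA; bidirectional fit vs DMSO; cytotoxicity via SRB (0.1% stain, 10% TCA fix, 560 nm) in parallel wells.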

[10] = BSK_LPS_PGE2: BioMAP Diversity Plus: LPS Assay for Prostaglandin E2 (PGE2) Biomarker Activity (AID 2283082); conditions: primary human HUVEC with PBMC; actives raise or lower the signal;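 on AC50: secreted prostaglandin E2 measured by ELISA in LPS-stimulated co-culture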
Procedure, shortened: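 Compounds were added to the LPS co-culture of endothelium and PBMC, and PGE2 was measured by ELISA after 24 h. Responses in either direction were fitted with DMSO as baseline.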

Measured: AC50

Chain of E-selectin (Homo sapiens) (P16581 whole entry, looked up): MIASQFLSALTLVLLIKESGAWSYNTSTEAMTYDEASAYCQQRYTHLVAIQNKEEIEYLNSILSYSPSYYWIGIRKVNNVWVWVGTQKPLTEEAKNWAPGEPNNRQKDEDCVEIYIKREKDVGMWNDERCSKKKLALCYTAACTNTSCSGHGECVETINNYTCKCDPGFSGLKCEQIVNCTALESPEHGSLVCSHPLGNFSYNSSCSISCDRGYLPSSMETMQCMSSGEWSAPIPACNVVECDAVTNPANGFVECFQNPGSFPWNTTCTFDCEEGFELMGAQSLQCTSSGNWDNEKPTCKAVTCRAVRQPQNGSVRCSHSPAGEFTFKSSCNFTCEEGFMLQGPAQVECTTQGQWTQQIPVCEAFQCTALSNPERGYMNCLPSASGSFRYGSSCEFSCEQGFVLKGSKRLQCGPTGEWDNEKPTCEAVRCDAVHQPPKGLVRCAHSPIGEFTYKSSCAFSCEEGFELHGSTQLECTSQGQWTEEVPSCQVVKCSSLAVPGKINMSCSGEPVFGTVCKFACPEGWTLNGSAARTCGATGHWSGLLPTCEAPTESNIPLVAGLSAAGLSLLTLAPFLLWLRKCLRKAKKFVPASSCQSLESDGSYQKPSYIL

CCCCCCCCCC[N+](C)(C)CCCCCCCCCC
active: [1] 4.69 µM | [2] 4.56 µM | [3] 5.24 µM | [4] 4.27 µM | [5] 4.41 µM | [6] 5.86 µM | [7] 5.32 µM | [8] 3.75 µM | [9] 4.16 µM | [10] 3.88 µM

CCOC(=O)C(O)(c1ccc(Cl)cc1)c1ccc(Cl)cc1
inactive: [1] | [2] | [3] | [10]
active: [4] 26.1 µM | [5] 31.5 µM | [6] 35.2 µM | [7] 34.2 µM | [8] 30.3 µM | [9] 39.1 µM

ClC1=C(Cl)[C@]2(Cl)[C@@H]3[C@H]4C[C@H]([C@@H]5O[C@H]45)[C@@H]3[C@@]1(Cl)C2(Cl)Cl
active: [7] 7.24 µM
inactive: all other assays above

C=CC(N)=O
inactive: all assays above

CCCCCCCCCc1ccc(O)cc1
active: [2] 13.2 µM | [3] 17.2 µM | [4] 22.6 µM | [5] 29.9 µM | [6] 27.6 µM | [7] 23.1 µM | [8] 22 µM | [9] 32.2 µM | [10] 7.76 µM

CCCCCCOC(=O)c1ccccc1C(=O)OCCCCCC
active: [6] 20 µM | [9] 34.9 µM
inactive: all other assays above

c1ccc(-c2ccccc2)cc1
not listed: [1]
inactive: all other assays above

C[C@]12CCC(=O)C=C1CC[C@@H]1[C@@H]2CC[C@@]2(C)[C@H]1CC[C@]2(C)O
inactive: all assays above

CCC(=O)O[C@H]1CC[C@H]2[C@@H]3CCC4=CC(=O)CC[C@]4(C)[C@H]3CC[C@]12C
inactive: [1] | [10]
active: [2] 32.4 µM | [3] 32.5 µM | [4] 28 µM | [5] 29.4 µM | [6] 26.5 µM | [8] 31.9 µM | [9] 25.5 µM
